± gives the standard deviation of the averaged measurements.
Assays:
[1] = system: CLZ3 (HCA2 human fibroblast dual HR-NHEJ reporter); test: NHEJ repair efficiency (GFP+ cells) relative to control (log10 fold); higher = more non-homologous end joining; conditions: 5 µM; doxycycline 0.5 ug/mL
[2] = system: CLZ3 (HCA2 human fibroblast dual HR-NHEJ reporter); test: HR repair efficiency (tdTomato+ cells) relative to control (log10 fold); higher = more homologous recombination; conditions: 5 µM; doxycycline 0.5 ug/mL
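For HR repair efficiency (tdTomato+ cells) relative to control in this document: compound given one day before doxycycline, which switches on I-SceI endonuclease expression to create double-strand breaks within the integrated reporter.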
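For NHEJ repair efficiency (GFP+ cells) relative to control in this document: compound given one day ahead of doxycycline, which switches on I-SceI endonuclease to cut the chromosomally integrated reporter and create DSBs.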

SMILES	NHEJ repair efficiency (log10) [1]	HR repair efficiency (log10) [2]
C/C=C1/[C@H](O[C@@H]2O[C@H](CO)[C@@H](O)[C@H](O)[C@H]2O)OC=C(C(=O)OC)[C@H]1CC(=O)OCCc1ccc(O)c(O)c1 [Oleuropein]	0.0183	0.0478
NCC(=O)O [Aminoacetic acid]	0.185	0.151
C=C(C)[C@@H]1CC[C@]2(C(=O)O[C@@H]3O[C@H](CO[C@@H]4O[C@H](CO)[C@@H](O[C@@H]5O[C@@H](C)[C@H](O)[C@@H](O)[C@H]5O)[C@H](O)[C@H]4O)[C@@H](O)[C@H](O)[C@H]3O)CC[C@]3(C)[C@H](CC[C@@H]4[C@@]5(C)CC[C@H](O[C@@H]6OC[C@H](O)[C@H](O)[C@H]6O[C@@H]6O[C@@H](C)[C@H](O)[C@@H](O)[C@H]6O)[C@@](C)(CO)[C@@H]5CC[C@]43C)[C@@H]12 [Anemoside B4]	-0.0464	0.0526
C[C@H](CCC(=O)O)[C@H]1CC[C@H]2[C@@H]3[C@H](O)C[C@@H]4C[C@H](O)CC[C@]4(C)[C@H]3CC[C@]12C [Chenodeoxycholic Acid]	-0.124	0.00712
Oc1ccc(/C=C/c2cc(O)cc(O)c2)cc1 [Resveratrol]	-0.0132	0.0336
CC(C)=CCc1c(O)ccc(C(=O)/C=C/c2ccc(O)cc2)c1O [Isobavachalcone]	0.0115	0.0547
COc1cc(O)c2c(=O)c3c(O[C@@H]4O[C@H](CO)[C@@H](O)[C@H](O)[C@H]4O)ccc(O)c3oc2c1 [Swertianolin]	0.00276	0.201
C[C@@H]1O[C@@H](O[C@H]2C(=O)c3c(O)cc(O)cc3O[C@@H]2c2ccc(O)c(O)c2)[C@H](O)[C@H](O)[C@H]1O [Astilbin]	0.0148	0.109
C/C=C1\[C@H]2C=C(C)C[C@]1(N)c1ccc(=O)[nH]c1C2 [Huperzine-A]	0.0591	0.0391
O=c1c(O)c(-c2ccc(O)c(O)c2)oc2cc(O)ccc12 [Fisetin]	-0.223	-0.0214
CO[C@H]1O[C@@H]2O[C@@]3(C)CC[C@H]4[C@H](C)CC[C@@H]([C@H]1C)[C@@]24OO3 [Artemether]	0.125	0.186
CC1(C)C2CCC1(C)C(O)C2 (stereo not drawn) [Borneol]	0.0116 ± 0.059	0.0372 ± 0.12
C=C1CC[C@@H]2[C@](C)(CO)[C@H](O)CC[C@@]2(C)[C@H]1C/C=C1\C=COC1=O [Dehydroandrographolide]	0.015	0.116
CC1OC(OC2C(OC3CCC4(C)C(CCC5(C)C4CC=C4C6CC(C)(C)CCC6(C(=O)OC6OC(COC7OC(CO)C(O)C(O)C7O)C(O)C(O)C6O)CCC45C)C3(C)CO)OCC(O)C2O)C(O)C(O)C1O (stereo not drawn) [Dipsacoside B]	-0.0161 ± 0.011	0.00385 ± 0.11
COc1cc2c(cc1O)CC[n+]1cc3c(OC)c(OC)ccc3cc1-2 [Jateorrhizine]	-0.216	-0.189
CC(C)=CCOc1c2ccoc2cc2oc(=O)ccc12 [Isoimperatorin]	-0.032 ± 0.014	0.0188 ± 0.0059
O=C(/C=C/c1ccc(O[C@@H]2O[C@H](CO)[C@@H](O)[C@H](O)[C@H]2O)cc1)c1ccc(O)cc1O [Isoliquiritoside]	-0.17	-0.232
CC1(C)CC[C@]2(C(=O)O)CCC3=C([C@@H](CCl)C[C@@H]4[C@@]5(C)C[C@H](O)[C@H](O)[C@@](C)(C(=O)O)[C@@H]5CC[C@@]34C)[C@@H]2C1 [Tenuigenin]	0.0402	0.0517
C[C@@H]1CC[C@@]2(OC1)O[C@H]1C[C@H]3[C@@H]4CC[C@H]5C[C@@H](O)CC[C@]5(C)[C@H]4CC[C@]3(C)[C@H]1[C@@H]2C [Tigogenin]	0.0196	0.0468
C[C@@H]1O[C@@H](OC[C@H]2O[C@@H](OCCc3ccc(O)c(O)c3)[C@H](O)[C@@H](O)[C@@H]2O)[C@H](O)[C@H](O)[C@H]1O [Forsythoside E]	-0.0418	0.0386
C[C@@H]1O[C@@H](Oc2cc(O)c3c(=O)c(O[C@@H]4O[C@@H](C)[C@H](O)[C@@H](O)[C@H]4O)c(-c4ccc(O)cc4)oc3c2)[C@H](O)[C@H](O)[C@H]1O [Kaempferitrin]	0.0262	0.0294
C[C@@H]1CC[C@@]2(NC1)O[C@H]1C[C@H]3[C@@H]4CC=C5C[C@@H](O[C@@H]6O[C@H](CO)[C@H](O)[C@H](O[C@@H]7O[C@H](CO)[C@@H](O)[C@H](O)[C@H]7O)[C@H]6O[C@@H]6O[C@@H](C)[C@H](O)[C@@H](O)[C@H]6O)CC[C@]5(C)[C@H]4CC[C@]3(C)[C@H]1[C@@H]2C [Solasonine]	-0.000957	0.0163
O=Cc1ccc(O[C@@H]2O[C@H](CO)[C@@H](O)[C@@H](O)[C@H]2O)cc1 [Helicide]	0.119 ± 0.097	0.0668 ± 0.075
COc1c2c(cc3oc(C)cc(=O)c13)O[C@H](C(C)(C)O)C2 [5-O-Methylvisamminol]	-0.159	-0.14
C=CCc1ccc(O)c(-c2cc(CC=C)ccc2O)c1 [Magnolol]	0.0133	0.105

SMILES	NHEJ repair efficiency (log10) [1]	HR repair efficiency (log10) [2]
COc1ccc(-c2coc3cc(O)cc(O)c3c2=O)cc1 [Biochanin A]	-0.0507	0.0228
C[C@@H]1C(=O)O[C@H]2C[C@@]34O[C@@H]5OC(=O)[C@H](O)[C@@]56[C@H](C(C)(C)C)[C@H](O)C(OC3=O)[C@]64[C@]21O (stereo partly drawn) [Ginkgolide J]	0.0205	0.076
CC(C)=CCC[C@](C)(O[C@@H]1O[C@H](CO)[C@@H](O)[C@H](O)[C@H]1O)[C@H]1CC[C@]2(C)[C@@H]1[C@H](O)C[C@@H]1[C@@]3(C)CC[C@H](O[C@@H]4O[C@H](CO)[C@@H](O)[C@H](O)[C@H]4O[C@@H]4O[C@H](CO)[C@@H](O)[C@H](O)[C@H]4O)C(C)(C)[C@@H]3CC[C@]12C [Ginsenoside Rd]	0.0871	0.0615
C[C@@H]1O[C@@H](Oc2c(-c3ccc(O)c(O)c3)oc3cc(O)cc(O)c3c2=O)[C@H](O)[C@H](O)[C@H]1O [Quercitrin]	-0.0507	0.0282
O=C(C=Cc1ccc(O)c(O)c1)O[C@H]1[C@H](O)C[C@](O)(C(=O)O)C[C@H]1OC(=O)C=Cc1ccc(O)c(O)c1 [Isochlorogenic Acid C (4,5-Di-O-Caffeoylquinic Acid)]	0.021	-0.0644
CC(=O)O[C@H]1[C@H](OCCc2ccc(O)c(O)c2)O[C@H](CO)[C@@H](OC(=O)/C=C/c2ccc(O)c(O)c2)[C@@H]1O[C@@H]1O[C@@H](C)[C@H](O)[C@@H](O)[C@H]1O [2-Acetylacteoside]	-0.00932	-0.164
O=C(OCC1=C[C@@H](O)[C@@H]2C=CO[C@@H](O[C@@H]3O[C@H](CO)[C@@H](O)[C@H](O)[C@H]3O)[C@H]12)c1ccc(O)cc1 [Agnuside]	-0.062	0.106
COc1c2occc2cc2ccc(=O)oc12 [Xanthotoxin]	-0.261	-0.0664
Cc1c(O)cc2c(c1O)C(=O)c1ccc(O)c(O)c1C2=O [3-Hydroxymorindone]	-0.105	0.0716
COc1ccc(-c2cc(=O)c3c(O)cc(O)cc3o2)cc1 [Acacetin]	-0.203	0.0794
C=C(C)C(=O)Cc1c(OC)ccc2ccc(=O)oc12 [Murrayone]	0.0921	-0.312
COc1ccc2c(OC)c3ccoc3nc2c1OC [Skimmianine]	-0.0606	0.00427
CC(C)=CCC12Oc3cc(O)ccc3C1(O)Oc1cc(O)c([C@H]3C=C(C)C[C@@H](c4ccc(O)cc4O)[C@@H]3C(=O)c3ccc(O)cc3O)c(O)c1C2=O (stereo partly drawn) [Sanggenon D]	-0.0219	-0.176
O=C(/C=C/c1ccc(O)c(O)c1)O[C@@H]1C[C@](O)(C(=O)O)C[C@@H](O)[C@H]1O [Chlorogenic Acid]	0.0025	-0.132
COc1cc(OC)c2ccc(=O)oc2c1 [Citropten]	0.137	0.0946
COc1ccc(-c2oc3cc(O)cc(O)c3c(=O)c2O)cc1 [Kaempferide]	-0.0948	-0.167
O=C(/C=C/c1ccc(O)c(O)c1)O[C@@H]1C[C@](OC(=O)/C=C/c2ccc(O)c(O)c2)(C(=O)O)C[C@@H](O)[C@H]1O [1,3-Di-O-Caffeoylquinic Acid]	-0.263	-0.0833
C[C@@H]1O[C@@H](O[C@@H]2[C@H](O)[C@@H](O)[C@H](O[C@H]3CC[C@@]4(C)C(CC[C@]5(C)C4C=C[C@]46OC[C@@]7(CCC(C)(C)CC74)[C@@H](O)C[C@]65C)C3(C)C)O[C@@H]2CO[C@@H]2O[C@H](CO)[C@@H](O)[C@H](O)[C@H]2O)[C@H](O)[C@H](O)[C@H]1O (stereo partly drawn) [Saikosaponin c]	-0.0431	-0.104
C=C1C2CCC3(C4C[C@H]5C6(CCC[C@@]5(C)CN(CC)C46)[C@H]3[C@H]2O)[C@@H]1O [Bullatine A]	-0.197	-0.165
COc1cc(-c2oc3cc(O)cc(O)c3c(=O)c2O[C@@H]2O[C@H](CO)[C@@H](O)[C@H](O)[C@H]2O[C@@H]2O[C@@H](C)[C@H](O)[C@@H](O)[C@H]2O)ccc1O [Isorhamnetin-3-O-Nehesperidine]	-0.039	-0.0649
COc1c(O)cc2oc(-c3ccccc3)cc(=O)c2c1O [Oroxylin A]	0.0844	0.0534
C[C@@]1(CO)C[C@@H](O)C[C@@]2(C)[C@@H]3CC[C@](C)([C@@H](O)CO)C=C3CC[C@H]12 [Kirenol]	-0.121	0.0441
C[C@H](CCC(=O)O)[C@H]1CC[C@H]2[C@@H]3[C@H](O)C[C@@H]4C[C@H](O)CC[C@]4(C)[C@H]3C[C@H](O)[C@]12C [Cholic acid]	-0.0347	-0.0733
C[C@@H]1[C@H]2[C@H](O[C@@H]3O[C@H](CO)[C@@H](O)[C@H](O)[C@H]3O)OC=C(C(=O)O)[C@H]2C[C@@H]1O [Loganic Acid]	0.0621	0.135

Source: the supplement of paper PMC7380943
